The values below come from PubChem BioAssay AID1851 (National Center for Advancing Translational Sciences (NCATS), 2009).

SMILES strings stand for the structures. About 5,800 (36%) of roughly 16,000 compounds were called active. Roughly 23% stayed inconclusive and do not appear here. Calls follow the shape of the dose curve; as a rule, active = well fitted curve in the direction sought with a large enough effect; inconclusive = small, poorly fitted or top-dose-only effect, or effect the other way; inactive = no such curve, though single readings can be large or run the other way. This is one part of the list.
% is scaled to controls: 0 for no effect and ±100 for the full control effect.

Chain of Cytochrome P450 2C19 (Homo sapiens) (P33261 whole entry, looked up): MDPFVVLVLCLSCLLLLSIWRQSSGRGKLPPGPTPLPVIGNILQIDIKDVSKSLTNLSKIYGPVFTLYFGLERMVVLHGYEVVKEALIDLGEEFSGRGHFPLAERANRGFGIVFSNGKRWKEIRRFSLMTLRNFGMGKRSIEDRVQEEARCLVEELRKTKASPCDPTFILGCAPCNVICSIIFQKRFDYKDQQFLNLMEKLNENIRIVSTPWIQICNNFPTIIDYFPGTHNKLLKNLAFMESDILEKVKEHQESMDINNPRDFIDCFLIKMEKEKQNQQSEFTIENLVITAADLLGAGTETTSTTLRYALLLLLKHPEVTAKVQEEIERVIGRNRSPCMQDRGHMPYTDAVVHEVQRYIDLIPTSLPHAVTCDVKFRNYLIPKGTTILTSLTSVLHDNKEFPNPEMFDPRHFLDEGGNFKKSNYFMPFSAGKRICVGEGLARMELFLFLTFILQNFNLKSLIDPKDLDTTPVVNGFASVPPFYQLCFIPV

This test has as its target Cytochrome P450 2C19 (Homo sapiens) (UniProt P33261). Nature of the test: Cytochrome panel assay with activity outcomes. Conditions: recombinant CYP, pro-luciferin dealkylation, luminescence, p450-cyp2c19; series mostly up to 57.1 µM; activity, negative = inhibition: at the top concentration.
Regarding `COC(=O)[C@@]1(Cc2ccc(OC)cc2)[C@H]2c3cc(C(=O)N(C)C)[nH]c3C[C@H]2CN1C(=O)c1ccccc1`, the AC50 is 5.01 µM (active). Turning to `O=C1NC(O)=NC1(c1ccccc1)c1ccccc1`, the “activity, negative = inhibition” value is -20.5% (inactive). The same measure, in the same setting: under `CCC(CC)c1nnc(NC(=O)COc2ccc3c(C)cc(=O)oc3c2)s1` stands -12.9% (inactive). As for `COc1ccc(CONS(=O)(=O)c2ccc(NC(C)=O)cc2)cc1Cl`, the AC50 is 2.24 µM (active). On the same count and under the same terms, under `Cc1c(C)n(C)c2ccc(C(=O)Nc3cccc4ccccc34)cc12` stands 3.55 µM (active). `Cc1ccc(-c2ccc(/C=N/NC(=S)Nc3ccccc3)o2)cc1[N+](=O)[O-]`: the AC50 was 7.94 µM (active).

Take `O=C(Oc1ccccc1)N1CCC2(CC1)CCN(c1cccc(-c3ccccc3)c1)CC2`: the “activity, negative = inhibition” value is 7.79% (inactive). Turning to `CCCCCCCCCCCCCCCCCCNC(=O)OC[C@@H](COP(=O)([O-])OCC[n+]1ccsc1)OC`, the “activity, negative = inhibition” value was 4.66% (inactive). Same read-out and setting: the value for `O=C(NNC(=O)C1CCCCC1)c1cnccn1` was -21.2% (inactive). For the compound `CCn1c(CNC(=O)COc2ccc(C(C)C)cc2)nnc1SCC(=O)Nc1cc(F)ccc1C`, the AC50 was 28.2 µM (active). Regarding `COc1ccc(/C=N/NC(N)=S)cc1OC(=O)c1cccc2ccccc12`, the AC50 was 2 µM (active).

For `COc1ccc2c3c([nH]c2c1)[C@@H]1C[C@@H]2[C@@H](C[C@H](O)[C@H](OC)[C@H]2C(=O)O)CN1CC3`, the activity, negative = inhibition is -43.7% [at 25.6 µM] (inactive). Regarding `Cc1sc(NC(=O)/C=C/c2ccc(C(C)C)cc2)c(C#N)c1C`, the “activity, negative = inhibition” value was -24.8% (inactive). As for `Cc1nnc(-c2cccc(Br)c2)c2cn(-c3ccccc3Cl)nc12`, the AC50 was 1.78 µM (active). The same measure, in the same setting: the value for `COc1ncc2ncc(=O)n(Cc3ccc(F)cc3)c2n1` was 7.94 µM (active); that for `Cc1ccccc1-c1ccc2ncnc(-n3ccnc3)c2c1` was 2 µM (active); that for `Clc1ccc(CC[C@H](Cn2ccnc2)Sc2c(Cl)cccc2Cl)cc1` was 0.00251 µM (active). As for `COc1ccc(-n2c(=O)c(-c3ccc(F)cc3)nc3cnc(N4CCOCC4)nc32)cc1`, the “activity, negative = inhibition” value was -8.57% (inactive). On the same count and under the same terms, under `O=C(Nc1ccccc1)N1CC[C@@]2(CCCN(C(=O)c3ccco3)C2)C1` stands -17.2% (inactive). As for `Oc1c(C(O)(c2ccccc2)c2ccc3ccccc3c2O)ccc2ccccc12`, the AC50 is 0.794 µM (active). For the compound `O=C(c1ccco1)N1CCC[C@@]2(CCN(Cc3ccccc3)C2)C1`, the “activity, negative = inhibition” value is -21.5% (inactive).

On to `O=C1[C@H]2[C@H]3[C@H](O)[C@H](O)C/C(=N/OC[C@@H](O)COCc4ccco4)[C@H]3CC[C@@H]2C(=O)N1Cc1ccc2c(c1)OCO2`, for which the activity, negative = inhibition was 4.07% [at 11.4 µM] (inactive).

`CCn1ccnc1C[C@@H]1COc2ccccc2O1`: the AC50 is 10 µM (active). In the case of `CC(C)NC(=O)c1ccc(-c2cccc(C(F)(F)F)c2)o1`, the AC50 was 7.08 µM (active). In the case of `COC(=O)C1(CC(C)C)C=C2C(=C(c3ccccc3)C(=O)C2C)CN1` (centres undefined), the AC50 is 39.8 µM (active). Consider `CCn1c(=O)[nH]c2ccccc21`, for which the “activity, negative = inhibition” value is -16.8% (inactive). Still for that read-out and setting: the value for `Cc1noc(NC(=O)Nc2ccccc2F)c1C#N` was -17.8% [at 11.4 µM] (inactive). On to `O=C(Nc1cccc(F)c1)N1CCCC2(CCNCC2)C1`, for which the “activity, negative = inhibition” value is 9.79% (inactive). As for `CN1CCN(c2ncc3nc(-c4ccccc4)c(=O)n(CCc4ccccc4)c3n2)CC1`, the “activity, negative = inhibition” value was -31.9% (inactive).

As to `Cc1ccc(-c2n[nH]c(=S)n2/N=C/c2cccn2C)cc1`, the AC50 was 14.1 µM (active). Still for that read-out and setting: under `O=c1ccn(-c2cccc(C(F)(F)F)c2)nc1-c1ccn(-c2ccccc2F)n1` stands 17.8 µM (active); under `Cc1ccc(-n2c(C)cc(/C=C(\C#N)C(=O)NCC3CCCO3)c2C)cc1` (centres undefined), 3.16 µM (active). Turning to `O=[N+]([O-])c1ccc(/C=N/n2c(COc3ccccc3)n[nH]c2=S)cc1`, the AC50 is 11.2 µM (active). For `CCOC(=O)C[n+]1c(C)sc2ccc(OC)cc21`, the AC50 was 5.01 µM (active). With `O=C(Nc1cccc2ncccc12)c1ccc(-c2ccc(Br)cc2)o1`, the AC50 is 4.47 µM (active). Consider `Cc1ccc(N(Cc2ccc([N+](=O)[O-])cc2)C(=O)c2ccco2)cc1`, for which the AC50 was 10 µM (active). `Cc1cccc(C)c1NC(=O)CCN1C(=O)C2C3CCC(C3)C2C1=O` (centres undefined): the “activity, negative = inhibition” value is 9.83% (inactive). On to `C[C@H]1CN(S(=O)(=O)c2cccc3cnccc23)CCN1`, for which the “activity, negative = inhibition” value is -17.5% (inactive).

As to `CN(C)Cc1ccccc1-c1cc(NC2CC2)ncn1`, the “activity, negative = inhibition” value was 18.5% (inactive).

With `CCS(=O)(=O)c1ccc(C(=O)Nc2ccccc2)c(Cl)c1Cl`, the AC50 was 11.2 µM (active).

For the compound `O=C(NC1CCCCC1)C1CC=CCC1C(=O)OCC(Cl)=C(Cl)Cl` (centres undefined), the AC50 was 10 µM (active). Take `O=C(CN1CCN(S(=O)(=O)c2ccccc2)CC1)NC(=O)NCc1ccccc1`: the “activity, negative = inhibition” value is -24% (inactive). Same read-out and setting: under `CCc1ccc(N2CC(C)Cn3c2nc2c3c(=O)n(CCN3CCOCC3)c(=O)n2C)cc1` (centres undefined) stands 8.95% (inactive). Still for that read-out and setting: under `CC(C)C(=O)N[C@H]1CCCN1C(=O)/C=C\c1ccccc1` stands -19.8% [at 11.4 µM] (inactive); under `CC(C)(C(=O)c1cccnc1)c1cccnc1`, -11.6% [at 25.6 µM] (inactive). On the same count and under the same terms, under `OCCCN=C1CCCCC1` stands 31.2% [at 11.4 µM] (inactive).

With `COc1ccc(S(=O)(=O)N2CCCCCC2)cc1N(C)S(=O)(=O)c1ccc(Cl)cc1`, the AC50 was 5.01 µM (active). On the same count and under the same terms, the value for `O=c1c2ccccc2ncn1CCCSc1ccccc1` was 1.41 µM (active). On the same count and under the same terms, under `Clc1ccc(-c2noc(CN3CCCCC3)n2)cc1` stands 1.58 µM (active).

For orientation: AC50 means the concentration at which the activity in the assay is half-maximal.
